Screening results deposited in PubChem by The Scripps Research Institute Molecular Screening Center.
PME-1 inh: PME-1 inhibitors via competitive probe labeling, primary screen, biochemical, fluorescence polarization, FP-Rh probe, HTS; Protein phosphatase methylesterase 1 (Homo sapiens), Q9Y570; recombinant PME-1; inhibition, % at 5.9 µM; actives 0.53% (n = 320,000);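 active = inhibition above the campaign mean of all compounds plus 3 SD, cut at about 26% in these data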;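 note: competitive labeling of PME-1 active site by serine hydrolase directed probe; 0% = PME-1 with DMSO and 100% = wells lacking PME-1 enzyme; inhibitors block probe labeling so polarization falls and inhibition rises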
Fam108B counter: mouse Fam108B serine hydrolase inhibitors, primary screen, counter-screen for RBBP9 inhibitor project, biochemical, fluorescence polarization. recombinant Fam108B, FP-Rh probe fluorescence polarization. inhibition, % at 9.51 µM. actives 0.33% (n = 300,000);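 active = inhibition above the screen mean inhibition plus 3 SD, computed separately per campaign, cut at about 18% in these data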;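 note: inhibitors lower polarization as less probe binds the enzyme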
LYPLA2 inh: LYPLA2 inhibitors, primary screen, counter-screen for PME1 inhibitor project, biochemical, fluorescence polarization, FP-Rh probe ABPP; actives 0.38% (n = 320,000); inhibition, % at 5.9 µM; recombinant LYPLA2; Acyl-protein thioesterase 2 (Homo sapiens), O95372;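 active = inhibition above the screen-wide mean plus 3 SD, limit set per campaign, cut at about 26% in these data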;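 note: 0% = LYPLA2 with DMSO and 100% = wells lacking LYPLA2 enzyme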
Target sequence (O95372 whole entry, looked up): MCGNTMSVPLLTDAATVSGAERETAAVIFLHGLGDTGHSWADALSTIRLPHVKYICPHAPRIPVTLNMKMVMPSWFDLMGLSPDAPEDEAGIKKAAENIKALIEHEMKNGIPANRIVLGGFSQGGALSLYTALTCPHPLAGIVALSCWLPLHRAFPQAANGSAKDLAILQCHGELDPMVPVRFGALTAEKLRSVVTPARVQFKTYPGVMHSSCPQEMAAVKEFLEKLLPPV
PAD4 inh: human PAD4 inhibitors, primary screen, biochemical, fluorescence polarization, 1536-well format | recombinant PAD4, RCA probe fluorescence polarization | inhibition, % at 6.36 µM | actives 0.41% (n = 330,000) | AID 485272, 2010 | Protein-arginine deiminase type-4 (Homo sapiens), Q9UM07;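 active = percent inhibition above a cutoff equal to the mean of all tested compounds plus 3 SD, cut at about 15% in these data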;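 note: 0% = PAD4 with RCA probe and DMSO and 100% = probe without PAD4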
LYPLA1 inh: LYPLA1 inhibitors, primary screen, counter-screen for PME1 inhibitor project, biochemical, fluorescence polarization, FP-Rh probe ABPP; inhibition, % at 5.9 µM; recombinant LYPLA1; actives 0.16% (n = 320,000); AID 2174, 2009; Acyl-protein thioesterase 1 (Homo sapiens), O75608;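 active = inhibition above the mean of all tested compounds plus 3 SD, set per campaign, cut at about 14% in these data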;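 note: inhibitors block serine hydrolase probe labeling of LYPLA1 so polarization falls; 0% = enzyme with DMSO and 100% = wells lacking LYPLA1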
Target sequence (O75608 whole entry, looked up): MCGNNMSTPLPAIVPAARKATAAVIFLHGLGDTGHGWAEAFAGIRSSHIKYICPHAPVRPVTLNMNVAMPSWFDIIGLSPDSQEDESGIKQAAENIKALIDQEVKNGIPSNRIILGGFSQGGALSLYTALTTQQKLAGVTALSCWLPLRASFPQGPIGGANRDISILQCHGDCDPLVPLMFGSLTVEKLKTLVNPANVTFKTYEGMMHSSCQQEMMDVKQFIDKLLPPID
GSTO1 counter: inhibitors of recombinant GSTO1, primary screen, counter-screen for RBBP9 inhibitor project, biochemical, fluorescence polarization. actives 1.1% (n = 300,000). Glutathione S-transferase omega-1 (Homo sapiens), P78417. activity-based probe fluorescence polarization. inhibition, % at 5.96 µM. AID 1974, 2009;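 active = inhibition above the campaign mean inhibition plus 3 SD, cut at about 35% in these data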;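 note: 0% = GSTO1-1 with DMSO and 100% = wells lacking GSTO1-1 enzyme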
Target sequence (P78417 whole entry, looked up): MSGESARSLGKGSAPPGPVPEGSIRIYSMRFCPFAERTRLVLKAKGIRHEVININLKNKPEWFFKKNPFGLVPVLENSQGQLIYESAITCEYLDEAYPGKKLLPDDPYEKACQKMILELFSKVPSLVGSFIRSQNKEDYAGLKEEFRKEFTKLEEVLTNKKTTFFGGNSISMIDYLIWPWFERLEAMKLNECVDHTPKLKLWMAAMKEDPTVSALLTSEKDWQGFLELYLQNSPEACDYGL
Fam108b inh conf: mouse Fam108b serine hydrolase inhibitors, confirmation, counter-screen for RBBP9 inhibitor project, biochemical, fluorescence polarization, triplicate | shares compounds with Fam108B counter | recombinant Fam108b, FP-Rh probe fluorescence polarization | inhibition, % at 9.51 µM | actives 44% (n = 930);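 active = inhibition above a limit from the primary screen, the mean over all compounds plus 3 SD, cut at about 19% in these data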;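 note: 0% = median of active Fam108b wells and 100% = catalytically dead S170A mutant; inhibitors free the probe so polarization falls as inhibition rises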
Fam108b ABPP HTS: inhibition of mouse Fam108b by HTS hits, late-stage follow-up, biochemical, gel-based ABPP, soluble recombinant form; inhibition, % at 20 µM; shares compounds with Fam108B counter; actives 44% (n = 260); fluorophosphonate probe; in the data active = inhibition above about 40%
GSTO1 inh conf: GSTO1 inhibitor hit confirmation, counter-screen for RBBP9 inhibitor project, biochemical, fluorescence polarization, triplicate; recombinant GSTO1, probe fluorescence polarization; actives 54% (n = 2,400); inhibition, % at 5.96 µM; shares compounds with GSTO1 counter;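 active = inhibition above the primary screen's cutoff, its mean inhibition plus 3 SD, cut at about 35% in these data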;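 note: loss of polarization as inhibitors block binding of rhodamine sulfonate ester activity probe; 0% = GSTO1 with DMSO and 100% = wells lacking GSTO1 enzyme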
GSTO1 recomb ABPP: inhibitors of purified human GSTO1, late-stage follow-up, biochemical, gel ABPP, SE-Rh probe, percent inhibition. shares compounds with GSTO1 counter. inhibition, % at 1 µM. AID 463110, 2010. actives 30% (n = 130). recombinant GSTO1, gel ABPP SE-Rh probe fluorescence;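 active = inhibition of the enzyme GSTO1 above about 75%, limit read from the data; inactive = inhibition below that limit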
LYPLA1 confirm: LYPLA1 inhibitors, retest, confirmation, counter-screen for PME1 inhibitor project, biochemical, fluorescence polarization, FP-Rh probe ABPP. recombinant LYPLA1. shares compounds with LYPLA1 inh. inhibition, % at 5.9 µM. actives 69% (n = 480);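 active = mean inhibition across replicates above the hit cutoff set in the primary screen, cut at about 15% in these data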;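 note: loss of FP-Rh probe labeling of LYPLA1 seen as lower polarization; 0% = LYPLA1 with DMSO and 100% = wells lacking LYPLA1 enzyme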
LYPLA2 confirm: LYPLA2 inhibitors, retest, confirmation, counter-screen for PME1 inhibitor project, biochemical, fluorescence polarization, FP-Rh probe ABPP | AID 2232, 2010 | recombinant LYPLA2 | inhibition, % at 5.9 µM | actives 72% (n = 1,100) | shares compounds with LYPLA2 inh;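 active = mean inhibition across replicates above the hit cutoff set in the primary screen, cut at about 26% in these data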;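 note: blocked labeling of the enzyme by serine hydrolase FP-Rh probe lowers polarization; 0% = enzyme with DMSO and 100% = wells lacking LYPLA2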
PAD4 confirm: human PAD4 inhibitors, confirmation, biochemical, fluorescence polarization | shares compounds with PAD4 inh | recombinant PAD4, RCA probe fluorescence polarization | inhibition, % at 6.36 µM | actives 28% (n = 1,200);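 active = mean inhibition across replicates above the hit cutoff set by the earlier primary screen, cut at about 15% in these data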;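 note: inhibitors block active-site labeling by the probe so polarization falls; 0% = PAD4 with probe and DMSO and 100% = probe without PAD4 enzyme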
Active calls of the source: *; . = not tested or not shown. The list is not random: actives were taken first. Their share in the collection is about 1.8%.

SMILES	PME-1 inh	Fam108B counter	LYPLA2 inh	PAD4 inh	LYPLA1 inh	GSTO1 counter	Fam108b inh conf	GSTO1 inh conf	LYPLA1 confirm	LYPLA2 confirm	PAD4 confirm	others
O=S(=O)(c1ccc(NC(=S)N/N=C/c2ccc(O)c(O)c2)cc1)N1CCOCC1	15	2	4	-2	-18	21	.	.	.	.	.
O=S(=O)(c1cccs1)N1CN(Cc2ccco2)c2nc3ccccc3nc21	34*	28*	38*	77*	30*	37*	9	.	2	8	4
O=C(COC(=O)CCCN=C1NS(=O)(=O)c2ccccc21)NNC(=O)c1ccccc1	5	0	6	-7	4	6	.	.	.	.	.
O=C1C=C(Nc2ccccc2C(=O)O)c2ccccc2C1=O	4	21*	5	18*	1	75*	36*	88*	.	.	61*	Fam108b ABPP HTS=0
COc1ccc2noc3c2c1C(=O)c1ccccc1-3	26*	20*	29*	143*	25*	20	23*	.	21*	23	144*
CC(C)(C)OC(=O)N1CCC(C(=O)N2CCC[C@H]2C(=O)O)CC1	-1	-5	7	2	-2	-11	.	.	.	.	.
N=C1CCC(=N)c2c1c(O)c1ccccc1c2O	64*	39*	42*	43*	31*	77*	11	77*	10	25	.
COCCn1c(N)c(C(=O)NCC2CCCO2)c2nc3ccccc3nc21 (stereo not given)	38*	61*	71*	76*	70*	102*	-7	5	2	2	-18
CNc1oc(-c2ccccc2Cl)nc1C#N	-4	2	0	-3	3	0	.	.	.	.	.
COc1ccc(N=C2NC(=O)S/C2=C\c2ccc(N(C)C)cc2)cc1	47*	32*	33*	36*	28*	10	28*	.	27*	18	47*
O=C1C=C(O)c2cccc3cccc1c23	0	-2	0	0	-1	7	.	.	.	.	.
Oc1ccc(N=Cc2ccc(-c3cccs3)s2)cc1	51*	28*	29*	18*	10	82*	62*	6	.	8	7	Fam108b ABPP HTS=0
CCOC(=O)c1c(NC(=O)c2ccco2)n(C2CCCCC2)c2nc3ccccc3nc12	-2	5	-4	15*	0	62*	.	86*	.	.	25*
Cc1cc2c(N)cccc2nn1	58*	25*	52*	120*	47*	65*	16	110*	3	46*	-2
COC(=O)c1ccccc1NC1=C/C(=N\S(=O)(=O)c2cccs2)c2ccccc2C1=O	18	20*	9	38*	-3	79*	9	84*	.	.	35*
Cn1nc(-c2ccccn2)nc2c(=O)n(C)c(=O)nc1-2	36*	62*	90*	74*	92*	97*	86*	92*	89*	92*	67*	Fam108b ABPP HTS=0
Oc1ccccc1-c1nc2c3ccccc3c3ccccc3c2[nH]1	38*	44*	36*	2	6	-20	53*	.	.	14	.	Fam108b ABPP HTS=90*
Cc1ccc(S(=O)(=O)Nc2cc(C)c(O)cc2C)cc1	4	6	0	2	-1	10	.	.	.	.	.
CCn1c(CSc2nnc(-c3ccncc3)n2C)nc2cc(C(=O)O)ccc21	40*	29*	41*	52*	37*	34	37*	.	41*	36*	62*	Fam108b ABPP HTS=15
CCN(CC)Cc1c(O)ccc2c(=O)c(-c3ccc(Cl)cc3)coc12	-4	-1	-1	2	2	8	.	.	.	.	.
O=C(O)c1ccc(S(=O)(=O)/N=C2\C=C(Nc3ccccc3F)C(=O)c3ccccc32)cc1	26	49*	26*	67*	7	91*	66*	93*	.	75*	65*	Fam108b ABPP HTS=85*
Cn1c(=O)oc2cc(S(=O)(=O)Nc3ccc(F)cc3)ccc21	-3	3	11	-1	4	4	.	.	.	.	.
O=C(COc1ccccc1)Nc1cc(S(=O)(=O)N2CCOCC2)ccc1N1CCCC1	-3	.	-12	1	-5	.	.	.	.	.	.
Cc1ccc(/C(=N/Nc2ncnc3ccccc23)C(=O)O)cc1	-1	2	-3	1	1	13	.	.	.	.	.
COc1ccc(/C=C/c2ccncc2)cc1	-2	2	0	1	-1	-3	.	.	.	.	.
CCOC(=O)C1CCN(C(=O)Cn2cc3c(n2)CCC(C)C3)CC1 (stereo not given)	-3	-2	-5	-3	0	3	.	.	.	.	.
